Several values for one entry are separate records, joined by “and”; a condition that tells them apart may be missing. Equal entries are not always repeated. Inconclusive results are not listed. Activity calls are given as the source filed them. The calls were made as follows: active = hit-call score of the fitted dose curve at least 0.9, where 1 is the maximum; inconclusive = response in the unintended direction; inactive = score below 0.9.
The compounds below were run against human Dopamine Receptor D2 (DRD2), DRD2 (gene 1813) (UniProt P14416) (assay: NVS_GPCR_hDRD2s: NovaScreen (NVS) G Protein-Coupled Receptor Assay for human Dopamine Receptor D2 (DRD2) (AID 2283266)).
human Dopamine Receptor D2 (DRD2), DRD2 (gene 1813), sequence (P14416 whole entry, looked up): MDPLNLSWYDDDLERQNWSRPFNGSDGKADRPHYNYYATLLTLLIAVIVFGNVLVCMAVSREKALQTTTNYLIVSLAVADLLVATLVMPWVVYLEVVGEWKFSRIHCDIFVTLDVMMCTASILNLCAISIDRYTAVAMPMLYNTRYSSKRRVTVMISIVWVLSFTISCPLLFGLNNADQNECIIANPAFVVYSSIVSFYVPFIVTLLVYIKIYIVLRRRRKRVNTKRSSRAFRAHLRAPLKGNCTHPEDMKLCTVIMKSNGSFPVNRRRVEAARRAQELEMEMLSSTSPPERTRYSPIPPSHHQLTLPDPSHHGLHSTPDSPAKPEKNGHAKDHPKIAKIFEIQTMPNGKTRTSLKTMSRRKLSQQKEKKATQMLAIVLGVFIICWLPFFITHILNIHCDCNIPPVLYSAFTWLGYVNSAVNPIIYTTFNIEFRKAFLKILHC
Summary of the method: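 Test compound (25 uM, duplicate in the primary screen; concentration series at follow-up) competed with radioligand for human DRD2 in CHO-derived membrane protein. Filter-based scintillation counting was done 1.5 hours after dosing, with loss of signal analysed against DMSO.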
`O=C(O)C(F)(F)C(F)(F)C(F)(F)C(F)(F)C(F)(F)C(F)(F)C(F)(F)C(F)(F)C(F)(F)C(F)(F)F` was tested, and the AC50 was 11 µM (active). `COc1cc(-c2ccc(N)c(OC)c2)ccc1N` was tested, and the AC50 was 5.28 µM (active) and 9.98 µM (active). In the case of `CC(=O)[O][Hg][c]1ccccc1`, the AC50 is reported as 0.428 µM (active). For `C=C(C)C(=O)[O][Sn]([CH2]CCC)([CH2]CCC)[CH2]CCC`, the AC50 was 0.363 µM (active). `CCC(=O)C(CC(C)N(C)C)(c1ccccc1)c1ccccc1` (stereo not drawn) was tested, and the AC50 was 5.6 µM (active). For `CCOP(=S)(OCC)SCSP(=S)(OCC)OCC`, the outcome was “inactive”.

The compounds below were run against human Histamine 1 Receptor (H1), HRH1 (gene 3269) (UniProt P35367) (assay: NVS_GPCR_hH1: NovaScreen (NVS) G Protein-Coupled Receptor Assay for human Histamine 1 Receptor (H1) (AID 2283268)).
human Histamine 1 Receptor (H1), HRH1 (gene 3269), sequence (P35367 whole entry, looked up): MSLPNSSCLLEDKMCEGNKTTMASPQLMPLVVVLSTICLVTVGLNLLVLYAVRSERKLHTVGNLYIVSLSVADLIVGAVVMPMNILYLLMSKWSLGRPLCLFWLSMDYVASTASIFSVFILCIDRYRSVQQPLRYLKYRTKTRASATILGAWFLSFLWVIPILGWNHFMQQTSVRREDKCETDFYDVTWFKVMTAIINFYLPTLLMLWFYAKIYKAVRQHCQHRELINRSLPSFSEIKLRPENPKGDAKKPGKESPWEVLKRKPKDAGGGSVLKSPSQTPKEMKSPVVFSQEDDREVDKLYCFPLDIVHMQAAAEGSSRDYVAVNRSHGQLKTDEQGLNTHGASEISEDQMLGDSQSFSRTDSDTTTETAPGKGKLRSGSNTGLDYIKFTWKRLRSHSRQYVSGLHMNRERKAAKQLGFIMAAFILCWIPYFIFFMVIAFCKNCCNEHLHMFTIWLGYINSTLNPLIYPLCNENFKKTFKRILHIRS
Summary of the method: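 Filter-based scintillation detection of radioligand binding to human H1, 1 h incubation; chemicals screened in duplicate at 25 uM, then concentration-response; signal loss relative to DMSO taken as activity.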
With `CC(=O)[O][Hg][c]1ccccc1` the AC50 was 1.18 µM (active). In the case of `CCN1CCC2(CC1)COc1cc3c(cc12)N(C(=O)c1ccc(-c2ccc(-c4nnc(C)o4)cc2C)cc1)CC3`, the AC50 is reported as 32.2 µM (active). For `C=C(C)C(=O)[O][Sn]([CH2]CCC)([CH2]CCC)[CH2]CCC`, the AC50 was 1.96 µM (active). For `CCC(=O)C(CC(C)N(C)C)(c1ccccc1)c1ccccc1` (stereo not drawn), the AC50 was 7.25 µM (active).

The compounds below were run against D(1A) dopamine receptor (Homo sapiens) (UniProt P21728) (assay: NVS_GPCR_hDRD1: NovaScreen (NVS) G Protein-Coupled Receptor Assay for human Dopamine Receptor D1 (DRD1) (AID 2283269)).
D(1A) dopamine receptor (Homo sapiens), sequence (P21728 whole entry, looked up): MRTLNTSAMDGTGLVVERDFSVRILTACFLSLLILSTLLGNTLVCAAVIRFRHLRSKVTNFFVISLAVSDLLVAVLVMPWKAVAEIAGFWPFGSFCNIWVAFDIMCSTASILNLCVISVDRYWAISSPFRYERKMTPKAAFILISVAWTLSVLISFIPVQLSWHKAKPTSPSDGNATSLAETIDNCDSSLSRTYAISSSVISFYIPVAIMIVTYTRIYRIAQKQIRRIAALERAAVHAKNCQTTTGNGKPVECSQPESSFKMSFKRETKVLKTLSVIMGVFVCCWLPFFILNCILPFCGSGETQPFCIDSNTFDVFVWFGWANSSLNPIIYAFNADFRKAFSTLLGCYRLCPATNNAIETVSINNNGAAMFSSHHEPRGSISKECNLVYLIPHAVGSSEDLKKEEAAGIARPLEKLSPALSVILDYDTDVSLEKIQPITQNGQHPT
Summary of the method: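 Cell-free radioligand binding to human DRD1 from HEK293 membranes, read 1 h after dosing by filter-based scintillation counting. Loss of signal versus DMSO baseline marks displacement. Primary screen at 25 uM single concentration in duplicate; actives followed up in concentration series.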
With `O=C(O)C(F)(F)C(F)(F)C(F)(F)C(F)(F)C(F)(F)C(F)(F)C(F)(F)C(F)(F)C(F)(F)C(F)(F)F` the outcome was “inactive”. With `CCOC(=O)/C=C(C)/C=C/C[C@@H](C)CCCC(C)C` the AC50 was 32.1 µM (active). For `Oc1c(I)cc(I)cc1I`, the outcome was “inactive”. In the case of `O=C(c1ccccc1)C(Cl)Cl`, the outcome is reported as “inactive”. `O=C1C2(Cl)C3(Cl)C4(Cl)C(Cl)(Cl)C5(Cl)C3(Cl)C1(Cl)C5(Cl)C24Cl` (stereo not drawn) was tested, and the outcome was “inactive”. `Nc1cccc2ccccc12` was tested, and the AC50 was 37.8 µM (active). `CC(=O)[O][Hg][c]1ccccc1` was tested, and the AC50 was 0.104 µM (active). For `CCN1CCC2(CC1)COc1cc3c(cc12)N(C(=O)c1ccc(-c2ccc(-c4nnc(C)o4)cc2C)cc1)CC3`, the AC50 was 5.49 µM (active). In the case of `C=C(C)C(=O)[O][Sn]([CH2]CCC)([CH2]CCC)[CH2]CCC`, the AC50 is reported as 0.326 µM (active).

Each compound was assayed against Muscarinic acetylcholine receptor M1 (Homo sapiens) (UniProt P11229) (assay: NVS_GPCR_hM1: NovaScreen (NVS) G Protein-Coupled Receptor Assay for human Muscarinic, M1 Receptor (AID 2283270)).
Muscarinic acetylcholine receptor M1 (Homo sapiens), sequence (P11229 whole entry, looked up): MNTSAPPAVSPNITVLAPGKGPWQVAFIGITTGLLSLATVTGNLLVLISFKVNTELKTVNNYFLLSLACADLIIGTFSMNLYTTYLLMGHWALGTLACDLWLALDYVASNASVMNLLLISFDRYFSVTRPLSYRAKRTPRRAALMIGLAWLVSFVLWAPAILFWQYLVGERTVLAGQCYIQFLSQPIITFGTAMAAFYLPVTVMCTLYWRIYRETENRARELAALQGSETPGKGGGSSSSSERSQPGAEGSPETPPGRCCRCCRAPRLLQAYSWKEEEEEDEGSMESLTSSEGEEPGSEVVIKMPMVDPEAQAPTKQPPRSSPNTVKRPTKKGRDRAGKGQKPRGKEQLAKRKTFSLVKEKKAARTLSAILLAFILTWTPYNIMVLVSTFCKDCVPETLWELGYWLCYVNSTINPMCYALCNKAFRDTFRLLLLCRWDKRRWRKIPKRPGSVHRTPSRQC
Summary of the method: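 Actives from a duplicate 25 uM single-point screen were retested in concentration series. Binding measured as displacement of a radioligand from CHO-derived receptor preparation, 1 h incubation, filtration and scintillation counting, analysed as signal loss against DMSO.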
For `CC(C)(C)CC(C)(C)c1ccc(O)cc1`, the outcome was “inactive”. In the case of `CC(=O)[O][Hg][c]1ccccc1`, the AC50 is reported as 1.39 µM (active). For `CCN1CCC2(CC1)COc1cc3c(cc12)N(C(=O)c1ccc(-c2ccc(-c4nnc(C)o4)cc2C)cc1)CC3`, the AC50 was 0.646 µM (active). `C=C(C)C(=O)[O][Sn]([CH2]CCC)([CH2]CCC)[CH2]CCC` was tested, and the AC50 was 1.9 µM (active). `CCC(=O)C(CC(C)N(C)C)(c1ccccc1)c1ccccc1` (stereo not drawn) was tested, and the AC50 was 6.92 µM (active).

These compounds were tested against human Leukotriene B4 Receptor 1 (LTB4-BLT1), LTB4R (gene 1241) (UniProt Q15722) (assay: NVS_GPCR_hLTB4_BLT1: NovaScreen (NVS) G Protein-Coupled Receptor Assay for human Leukotriene B4 Receptor 1 (LTB4-BLT1) (AID 2283271)).
human Leukotriene B4 Receptor 1 (LTB4-BLT1), LTB4R (gene 1241), sequence (Q15722 whole entry, looked up): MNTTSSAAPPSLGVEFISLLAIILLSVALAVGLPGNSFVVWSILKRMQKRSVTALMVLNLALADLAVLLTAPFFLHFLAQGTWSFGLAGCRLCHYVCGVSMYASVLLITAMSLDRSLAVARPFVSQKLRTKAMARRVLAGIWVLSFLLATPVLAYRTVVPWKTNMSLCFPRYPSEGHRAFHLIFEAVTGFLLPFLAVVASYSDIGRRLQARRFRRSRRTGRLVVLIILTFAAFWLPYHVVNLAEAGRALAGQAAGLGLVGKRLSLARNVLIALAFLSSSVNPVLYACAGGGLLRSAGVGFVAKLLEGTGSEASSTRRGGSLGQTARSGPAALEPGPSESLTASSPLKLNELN
Summary of the method: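 Cell-free human neutrophil receptor preparation, 1 h exposure, radioligand binding read by filter scintillation counting. Single 25 uM duplicate screen, then concentration series topping at 50 uM; binding loss scored against DMSO baseline.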
In the case of `O=C(O)C(F)(F)C(F)(F)C(F)(F)C(F)(F)C(F)(F)C(F)(F)C(F)(F)C(F)(F)C(F)(F)C(F)(F)F`, the AC50 is reported as 33.4 µM (active). In the case of `CC(C)(C)c1cc(O)ccc1O`, the outcome is reported as “inactive”. With `CC(=O)[O][Hg][c]1ccccc1` the AC50 was 21 µM (active).

These compounds were tested against Muscarinic acetylcholine receptor M3 (Homo sapiens) (UniProt P20309) (assay: NVS_GPCR_hM3: NovaScreen (NVS) G Protein-Coupled Receptor Assay for human Muscarinic, M3 Receptor (AID 2283272)).
Muscarinic acetylcholine receptor M3 (Homo sapiens), sequence (P20309 whole entry, looked up): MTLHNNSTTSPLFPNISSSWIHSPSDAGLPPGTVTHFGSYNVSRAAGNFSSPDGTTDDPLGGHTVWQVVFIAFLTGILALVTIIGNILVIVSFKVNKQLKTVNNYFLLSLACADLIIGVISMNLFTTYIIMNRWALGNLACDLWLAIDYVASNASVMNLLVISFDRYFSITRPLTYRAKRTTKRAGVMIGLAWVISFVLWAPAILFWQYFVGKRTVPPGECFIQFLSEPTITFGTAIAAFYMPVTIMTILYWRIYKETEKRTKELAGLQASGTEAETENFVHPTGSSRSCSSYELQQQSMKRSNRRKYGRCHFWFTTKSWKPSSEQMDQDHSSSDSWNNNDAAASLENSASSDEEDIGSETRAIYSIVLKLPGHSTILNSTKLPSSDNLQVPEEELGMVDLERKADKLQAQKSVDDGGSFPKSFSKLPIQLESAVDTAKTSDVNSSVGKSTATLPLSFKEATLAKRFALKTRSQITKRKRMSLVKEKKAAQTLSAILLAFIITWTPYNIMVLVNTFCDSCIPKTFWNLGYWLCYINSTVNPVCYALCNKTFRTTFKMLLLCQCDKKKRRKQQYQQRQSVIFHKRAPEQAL
Summary of the method: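 Radioligand displacement binding on human M3 receptor in CHO-derived membranes, 1 h incubation, filter-based scintillation counting. Primary screen in duplicate at 25 uM; actives followed up in concentration series; loss of signal versus DMSO.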
For `O=C1C2(Cl)C3(Cl)C4(Cl)C(Cl)(Cl)C5(Cl)C3(Cl)C1(Cl)C5(Cl)C24Cl` (stereo not drawn), the outcome was “inactive”. With `CC(=O)[O][Hg][c]1ccccc1` the AC50 was 562 nM (active). `CCN1CCC2(CC1)COc1cc3c(cc12)N(C(=O)c1ccc(-c2ccc(-c4nnc(C)o4)cc2C)cc1)CC3` was tested, and the AC50 was 676 nM (active). In the case of `C=C(C)C(=O)[O][Sn]([CH2]CCC)([CH2]CCC)[CH2]CCC`, the AC50 is reported as 2670 nM (active). With `CCC(=O)C(CC(C)N(C)C)(c1ccccc1)c1ccccc1` (stereo not drawn) the AC50 was 10700 nM (active).

Each compound was assayed against Muscarinic acetylcholine receptor M2 (Homo sapiens) (UniProt P08172) (assay: NVS_GPCR_hM2: NovaScreen (NVS) G Protein-Coupled Receptor Assay for human Muscarinic, M2 Receptor (AID 2283273)).
Muscarinic acetylcholine receptor M2 (Homo sapiens), sequence (P08172 whole entry, looked up): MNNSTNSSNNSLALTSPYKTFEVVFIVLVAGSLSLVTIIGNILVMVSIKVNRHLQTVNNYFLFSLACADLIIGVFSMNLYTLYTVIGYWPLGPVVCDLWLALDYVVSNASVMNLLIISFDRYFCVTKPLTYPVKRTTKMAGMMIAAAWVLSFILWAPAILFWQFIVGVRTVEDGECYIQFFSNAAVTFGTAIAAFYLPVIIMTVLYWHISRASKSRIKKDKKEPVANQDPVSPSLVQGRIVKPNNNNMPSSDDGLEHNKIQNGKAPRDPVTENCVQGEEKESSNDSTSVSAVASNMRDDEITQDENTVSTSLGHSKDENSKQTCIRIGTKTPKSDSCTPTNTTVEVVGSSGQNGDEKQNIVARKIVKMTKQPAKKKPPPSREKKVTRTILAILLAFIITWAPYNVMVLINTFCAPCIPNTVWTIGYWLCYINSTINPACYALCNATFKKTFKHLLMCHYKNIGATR
Summary of the method: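 Radioligand competition binding, cell-free, receptor from CHO; 1 h incubation; scintillation detection. Primary testing at 25 uM in duplicate.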
With `CC(C)(C)CC(C)(C)c1ccc(O)cc1` the outcome was “inactive”. `O=C1C2(Cl)C3(Cl)C4(Cl)C(Cl)(Cl)C5(Cl)C3(Cl)C1(Cl)C5(Cl)C24Cl` (stereo not drawn) was tested, and the outcome was “inactive”. For `CC(=O)[O][Hg][c]1ccccc1`, the AC50 was 0.909 µM (active). For `CCN1CCC2(CC1)COc1cc3c(cc12)N(C(=O)c1ccc(-c2ccc(-c4nnc(C)o4)cc2C)cc1)CC3`, the AC50 was 1.32 µM (active). In the case of `C=C(C)C(=O)[O][Sn]([CH2]CCC)([CH2]CCC)[CH2]CCC`, the AC50 is reported as 5.32 µM (active). `CCC(=O)C(CC(C)N(C)C)(c1ccccc1)c1ccccc1` (stereo not drawn) was tested, and the AC50 was 9.96 µM (active).

These compounds were tested against human Muscarinic, M4 Receptor, CHRM4 (gene 1132) (UniProt P08173) (assay: NVS_GPCR_hM4: NovaScreen (NVS) G Protein-Coupled Receptor Assay for human Muscarinic, M4 Receptor (AID 2283274)).
human Muscarinic, M4 Receptor, CHRM4 (gene 1132), sequence (P08173 whole entry, looked up): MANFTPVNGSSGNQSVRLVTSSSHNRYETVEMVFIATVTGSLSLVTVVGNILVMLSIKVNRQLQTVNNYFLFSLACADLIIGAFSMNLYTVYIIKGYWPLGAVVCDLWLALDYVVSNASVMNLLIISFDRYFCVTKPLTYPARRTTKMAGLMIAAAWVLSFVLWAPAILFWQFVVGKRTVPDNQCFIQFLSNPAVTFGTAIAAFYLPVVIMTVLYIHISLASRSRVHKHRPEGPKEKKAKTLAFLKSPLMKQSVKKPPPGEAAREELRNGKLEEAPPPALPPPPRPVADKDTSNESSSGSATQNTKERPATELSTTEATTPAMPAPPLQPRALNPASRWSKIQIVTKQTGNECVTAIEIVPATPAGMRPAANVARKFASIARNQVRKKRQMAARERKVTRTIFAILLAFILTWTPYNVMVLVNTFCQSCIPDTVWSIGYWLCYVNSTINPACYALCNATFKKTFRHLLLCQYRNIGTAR
Method: NVS_GPCR_hM4 is a biochemical, single-readout assay that uses extracted gene-proteins from CHO in a cell-free assay. Measurements were taken 1 hour after chemical dosing in a 96-well plate.NVS_GPCR_hM4 is one of one assay component(s) measured or calculated from the NVS_GPCR_hM4 assay. It is designed to make measurements of radioligand binding, a form of binding reporter, as detected with scintillation counting signals by Filter-based radiodetection technology.Data from the assay component NVS_GPCR_hM4 was analyzed into 1 assay endpoint. This assay endpoint, NVS_GPCR_hM4, was analyzed in the positive analysis fitting direction relative to DMSO as the negative control and baseline of activity. Using a type of binding reporter, loss-of-signal activity can be used to understand changes in the binding as they relate to the gene CHRM4. Furthermore, this assay endpoint can be referred to as a primary readout, because the performed assay has only produced 1 assay endpoint. To generalize the intended target to other relatable targets, this assay endpoint is annotated to the gpcr intended target family, where the subfamily is rhodopsin-like receptor.
Binding assays used specific radioligands (tritiated, iodinated) with non-radioactive competitive displacement ligands in agonist or antagonist protocols (as indicated) and various reference compounds and inhibitors to titrate specific binding to receptors and transporters. Most enzyme assays (CYPs, kinases, phosphatases, proteases, HDACs) used recombinant protein and specific substrates (fluorescence mostly, some colorimetric and radioactive) and inhibitors, followed by a biochemical separation of substrate and product. All assays for the biochemical HTS were initially run in duplicate at a single concentration (10 uM for CYP450 assays and 25 uM for all others). […] Each assay was run with positive and negative controls, and concurrent controls on every plate. The follow-up (secondary) screen tested active chemical-pairs in concentration series, as well as a few additional assays not tested in the primary screen, some selected negative inactives, and several cases re-run in the concentration series for confirmatory purposes.
For `O=C1C2(Cl)C3(Cl)C4(Cl)C(Cl)(Cl)C5(Cl)C3(Cl)C1(Cl)C5(Cl)C24Cl` (stereo not drawn), the outcome was “inactive”. With `CC(=O)[O][Hg][c]1ccccc1` the AC50 was 0.77 µM (active). With `CCN1CCC2(CC1)COc1cc3c(cc12)N(C(=O)c1ccc(-c2ccc(-c4nnc(C)o4)cc2C)cc1)CC3` the AC50 was 1.9 µM (active). With `C=C(C)C(=O)[O][Sn]([CH2]CCC)([CH2]CCC)[CH2]CCC` the AC50 was 19.1 µM (active). For `CCC(=O)C(CC(C)N(C)C)(c1ccccc1)c1ccccc1` (stereo not drawn), the AC50 was 8.3 µM (active).

— PubChem BioAssay (EPA / NIEHS)
